Experiment [1] is described as follows: qHTS assay for small molecules that induce genotoxicity in human embryonic kidney cells expressing luciferase-tagged ATAD5 (AID 651632). Further: nearly all actives have a fitted effect of over 15% in size. The method in brief:
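Reporter cells (HEK293T) express luciferase-tagged ATAD5, a protein that accumulates after DNA damage. Treat 16 hr at 37C/5% CO2, add Amplite, wait 30 min at RT, and read luminescence.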
(In general: qHTS replaces the single test concentration by a dilution series.)

Experiment [2] is described as follows: qHTS assay for small molecules that induce genotoxicity in human embryonic kidney cells expressing luciferase-tagged ATAD5 - cell viability (AID 651634; calls by dose curve; further: nearly all actives have a fitted effect of over 25% in size; further: potency means the concentration at half of the fitted maximal effect). The method in brief: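 Seeding of 2,000 HEK293T ATAD5-luciferase cells per well preceded pin-tool compound transfer. Plates sat 15.5 hr at 37C under 5% CO2, then fluorescence was read after 30 min with CellTiter-Fluor.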

Experiment [3] is described as follows: qHTS assay for small molecule disruptors of the mitochondrial membrane potential - cell viability (AID 720634; calls by dose curve; further: nearly all actives have a fitted effect of over 20% in size; further: potency means the concentration at half of the fitted maximal effect). The method in brief: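 Measuring cytotoxicity alongside mitochondrial potential, the screen quantified ATP by luminescence in HepG2 cells after 1 hr compound incubation and a 30 min room-temperature CellTiter-Glo step.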
The nature of experiment [4]: qHTS assay for small molecule disruptors of the mitochondrial membrane potential (AID 720635). Further: potency means the concentration at half of the fitted maximal effect. Summed up: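 Mitochondrial membrane potential tracked with Mito-MPS dye, red aggregates (ex 540/em 590 nm) against green monomers (ex 490/em 535 nm). Compound treatment 1 hr at 37C, dye 30 min in HepG2.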
Experiment [5] is described as follows: qHTS assay to test for compound auto fluorescence at 590 nm (red) in HepG2 cells (AID 720674). The method in brief: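 1 hr compound incubation on HepG2 cells, 37 C, 5% CO2; plate read ex 540 nm / em 590 nm; intensities reported as Rose Bengal sodium equivalents.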
Experiment [6] is described as follows: qHTS assay to test for compound auto fluorescence at 535 nm (green) in HepG2 cells (AID 720675).
A short description of experiment [7]: qHTS assay to test for compound auto fluorescence at 460 nm (blue) in HEK293 cells (AID 720678). The method in brief: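 Auto fluorescence in the blue band was quantified as triamterene equivalency. HEK293 cells were seeded at 2,000/well, dosed after a 4-5 hr attachment, and kept overnight at 37C before the 405/460 nm reading.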
A short description of experiment [8]: qHTS assay to test for compound auto fluorescence at 590 nm (red) in HEK293 cells (AID 720679). Summed up:
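Autofluorescence equivalency to Rose Bengal sodium, 540/590nm, in HEK293 cells exposed overnight to 23 nL compound per well.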

Experiment [9] can be described thus: qHTS assay for small molecule agonists of the p53 signaling pathway - cell viability (AID 651633; calls by dose curve; further: nearly all actives have a fitted effect of over 30% in size; further: potency means the concentration at half of the fitted maximal effect). The method in brief: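 Viability counter-read: CellTiter-Glo luminescence (30 min, room temperature) in the same p53RE-bla plates. These plates had been exposed to compounds for 16 h at 37 C.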

Values without a mark were called inactive. Records with an inconclusive call do not appear. Active and inactive are the calls of the source. Unless noted, the call rests on the fitted dose curve; in most records, active means well fitted curve in the direction sought with a large enough effect in the repeat runs; inconclusive means weak or mixed curves; inactive means no such curve, though single readings can be large; an effect the other way counts as inactive or inconclusive.

Turning to `C/C(=C\c1ccccc1)[N+](=O)[O-]`, the Potency entry in experiment [1] and in experiment [3] was “inactive” each time. Moreover, the results for the Potency in [2] and in experiment [4] were 24.3 µM (active) and 30.6 µM (active), respectively. In addition, the compound was called inactive in experiment [5], in experiment [6], in experiment [7] and in experiment [8].
Regarding `O=C(Nc1ccccc1)Nc1ccnc(Cl)c1`, the Potency entry in experiment [1], in experiment [9] and in experiment [3] was “inactive” in each case. In [4], the Potency was 0.386 µM (active). Also, the call in [5], in experiment [6], in experiment [7] and in experiment [8] was inactive.
On to `O=C1NCN(c2ccccc2)C12CCN(CCCOc1ccc(F)cc1)CC2`, for which the Potency result in experiment [1], in experiment [9] and in experiment [3] was “inactive” throughout. The Potency in experiment [4] is 3.35 µM (active). In addition, the compound was classed as inactive in experiment [5], in experiment [6], in experiment [7] and in experiment [8].
Take `CC(O)(CS(=O)(=O)c1ccc(F)cc1)C(=O)Nc1ccc(C#N)c(C(F)(F)F)c1` (centres undefined): the Potency entry in experiment [1] and in [9] was “inactive” throughout. For the same compound, the outcome in experiment [5], in experiment [6], in experiment [7] and in [8] was inactive.
Consider `CCCCCCCCCCOC(=O)c1ccccc1C(=O)OCCCCCCCCCC`, for which the Potency entry in [1], in experiment [9], in experiment [3] and in experiment [4] was “inactive” each time. The compound was called inactive in experiment [5], in experiment [6], in [7] and in [8].
In the case of `COC(=O)C(C)N(C(=O)Cc1ccccc1)c1c(C)cccc1C` (centres undefined), the Potency result in [1] and in experiment [9] was “inactive” each time. For the same compound, the call in experiment [5], in [6], in [7] and in [8] was inactive.
Regarding `O=C(NC(=O)c1c(F)cccc1F)Nc1ccc(OC(F)(F)C(F)OC(F)(F)F)c(Cl)c1` (centres undefined), the Potency result in [1], in experiment [2] and in experiment [3] was “inactive” each time. The call in experiment [5], in experiment [6], in [7] and in experiment [8] was inactive.
Take `O=S1OC[C@@H]2[C@H](CO1)[C@]1(Cl)C(Cl)=C(Cl)[C@@]2(Cl)C1(Cl)Cl` (some centres undefined): the Potency result in experiment [1] and in experiment [2] was “inactive” each time. Also, the Potency in [9] was 61.1 µM (active). In addition, the call in experiment [5], in experiment [6], in experiment [7] and in experiment [8] was inactive.
Take `CC(C)(C)c1cc([N+](=O)[O-])cc([N+](=O)[O-])c1O`: the Potency entry in experiment [1] is “inactive”. Further, the Potency in [2] is 6.09 µM (active); in experiment [4] it was 0.484 µM (active). Moreover, the call in [5] and in [8] was inactive.
Consider `O=[N+]([O-])c1cc(C(F)(F)F)cc([N+](=O)[O-])c1Cl`, for which the Potency entry in experiment [1] and in experiment [9] was “inactive” throughout. The result in experiment [5], in [6] and in experiment [8] was inactive.
In the case of `O=C(O)CC(Cl)C(=O)O` (centres undefined), the Potency result in experiment [1], in experiment [9] and in [2] was “inactive” throughout. Further, the call in experiment [5], in experiment [7] and in experiment [8] was inactive.
With `OC(c1ccc(Cl)cc1)(c1ccc(Cl)cc1)c1cccnc1`, the Potency entry in [1], in experiment [2] and in [3] was “inactive” in each case. Further, the Potency in experiment [4] is 54.5 µM (active). In addition, the compound was classed as inactive in [5], in [6] and in experiment [8].
In the case of `NC(=O)C(Cl)(Cl)Cl`, the Potency result in experiment [9], in experiment [3] and in experiment [4] was “inactive” throughout. For the same compound, the compound was classed as inactive in experiment [5], in experiment [6], in experiment [7] and in experiment [8].
For the compound `CC(C)O.CC(C)O.OCCN(CCO)CCO.OCCN(CCO)CCO.[Ti]`, the Potency entry in [2] was “inactive”. In addition, the compound was classed as inactive in [5], in [6], in experiment [7] and in experiment [8].
Turning to `CCc1ccc(C(=O)NN(C(=O)c2cc(C)cc(C)c2)C(C)(C)C)cc1`, in experiment [9], the Potency result is “inactive”. In addition, the Potency in experiment [2] is 0.486 µM (active). For the same compound, the compound was called inactive in experiment [5], in experiment [6] and in experiment [8].
In the case of `Cl/C=C\C[N+]12CN3CN(CN(C3)C1)C2`, the Potency entry in experiment [9], in experiment [2], in experiment [3] and in [4] was “inactive” throughout. In addition, the result in experiment [5], in [6], in experiment [7] and in experiment [8] was inactive.
On to `O=C=Nc1ccc(Cl)cc1`, for which the Potency entry in experiment [9] was “inactive”. Also, the Potency was 21.7 µM (active) in experiment [3] and 0.172 µM (active) in experiment [4]. Further, the call in [5], in [7] and in experiment [8] was inactive.
For `CO/N=C(/C(=O)OC)c1ccccc1COc1ccccc1C`, in [2], the Potency entry is “inactive”. For the same compound, the outcome in experiment [5], in experiment [6], in experiment [7] and in experiment [8] was inactive.
As for `NS(=O)(=O)C(F)(F)C(F)(F)C(F)(F)C(F)(F)C(F)(F)C(F)(F)C(F)(F)C(F)(F)F`, the Potency entry in [1] is “inactive”. Besides, the Potency in experiment [4] is 1.93 µM (active). Further, the outcome in [5], in [6], in experiment [7] and in [8] was inactive.
Turning to `CN(N=O)c1ccc([N+](=O)[O-])cc1`, the Potency result in experiment [9], in [2], in experiment [3] and in experiment [4] was “inactive” throughout. Moreover, the outcome in [5], in [6], in experiment [7] and in experiment [8] was inactive.
For `NC(=O)CI`, the Potency entry in experiment [9] and in [3] was “inactive” each time. Further, the call in experiment [5], in [6], in [7] and in [8] was inactive.
Turning to `CCCCC(CC)COP(=O)(Oc1ccccc1)Oc1ccccc1` (centres undefined), the Potency entry in experiment [9] and in experiment [2] was “inactive” throughout. Moreover, the outcome in experiment [5], in experiment [7] and in experiment [8] was inactive.
Consider `Oc1ccc(Cl)c(Cl)c1Cl`, for which the Potency entry in experiment [9], in experiment [2] and in experiment [3] was “inactive” in each case. Also, in experiment [4], the Potency is 4.49 µM (active). The result in [5], in [7] and in [8] was inactive.

Source of the values: PubChem BioAssay (Tox21).
